The values below come from PubChem BioAssay (Tox21).

Molecules are shown by their SMILES. Inconclusive results are not listed. Activity calls are given as the source filed them. Unless noted, calls come from the whole dose curve; as a rule, active = well fitted curve in the direction sought with a large enough effect in the repeat runs; inconclusive = weak or mixed curves; inactive = no such curve, though single readings can be large; an effect the other way counts as inactive or inconclusive.

The target of test [1] is Thyrotropin-releasing hormone receptor (Homo sapiens) (UniProt P34981). As to the kind of experiment: qHTS assay to identify small molecule agonists of the thyrotropin-releasing hormone receptor (TRHR) signaling pathway (AID 1346891; calls by dose curve;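 note: HEK293 cells expressing TRHR with calcium dye readout; series mostly up to about 58 µM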). In outline:
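HEK293/TRHR cells, 1500 per well, 18 h 37 °C; Ca dye 2 h 37 °C; pin-tool compound addition (agonist mode); kinetic fluorescence 3 min, 1 s reads; 15 concentrations, triplicate.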
(qHTS replaces the single test concentration by a dilution series.)

Test [2] is described as follows: Human pregnane X receptor (PXR) small molecule agonists, qHTS cell viability counter screen (AID 1346977). Note: nearly all actives have a fitted effect of over 50% in size. In outline: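 Fluorescence read-out (CellTiter-Fluor) of viability in PXR-Luc HepG2 cells, multiplexed with the luciferase agonist read. Compounds in DMSO added after 5hr plating; 24hr total exposure at 37C, 5% CO2.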
Test [3] in a line: Caspase-3/7 induction in HepG2 cells by small molecules, qHTS assay (AID 1346978). Note: nearly all actives have a fitted effect of over 15% in size. Summed up:
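Caspase-3/7 induction was measured by Caspase-Glo 3/7 luminescence (30 min, room temperature) after a 17 hr compound exposure of wild-type HepG2 cells seeded at 2,000 per well and pre-incubated 5 hr.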

Test [4] can be described thus: Caspase-3/7 induction in CHO-K1 cells by small molecules, qHTS cell viability counter screen (AID 1346979). Note: nearly all actives have a fitted effect of over 35% in size. In outline: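 CHO-K1 wt, 1,500 cells/well; 5hr pre-incubation 37C/5% CO2; compound pin transfer (DMSO); 16hr exposure; CellTiter-Fluor added, 1hr, fluorescence read.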
A short description of test [5]: Caspase-3/7 induction in CHO-K1 cells by small molecules, qHTS assay (AID 1346980). Note: nearly all actives have a fitted effect of over 15% in size. Summed up:
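Luminescent Caspase-Glo 3/7 read (30min, room temperature) quantified apoptosis induction. Cells were wild-type CHO-K1, treated with compound for 17hr at 37 C and 5% CO2.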

The nature of test [6]: Caspase-3/7 induction in HepG2 cells by small molecules, qHTS cell viability counter screen (AID 1346981). Note: series mostly up to about 92 µM; nearly all actives have a fitted effect of over 30% in size. Summed up:
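In this quantitative HTS counter screen, compounds delivered in DMSO were left on unmodified HepG2 cells for 16 hr at 37 C. Viability was then determined fluorometrically with CellTiter-Fluor, in parallel with caspase-3/7 induction in the same wells.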

Test [7] concerns the target Nuclear receptor subfamily 1 group I member 2 (Homo sapiens) (UniProt O75469). In words: Human pregnane X receptor (PXR) small molecule agonists, qHTS assay (AID 1346982). Note: nearly all actives have a fitted effect of over 35% in size. Note: potency is the fitted concentration of half-maximal effect. In outline: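 Reporter HepG2 cells expressing PXR-Luc are cultured in charcoal-stripped FBS (5%), treated with compounds for 24 hr at 37 C, and assayed by ONE-Glo luminescence after 30 min at room temperature.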

In test [8] the target is Acetylcholinesterase (Homo sapiens) (UniProt P22303). In words: Acetylcholinesterase (AChE) small molecule antagonists: colormetric cell-based qHTS assay (AID 1347395; calls by dose curve; note: nearly all actives have a fitted effect of over 30% in size; note: potency is the fitted concentration of half-maximal effect). Summed up:
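SH-SY5Y cells; cpd 30 min 37 C; + DTNB/acetylthiocholine, 90 min 37 C; colorimetric thiocholine read; qHTS.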

For test [9] the target is unchanged. In words: Acetylcholinesterase (AChE) small molecule antagonists: enzyme-based qHTS assay with human liver microsomes (AID 1347399; calls by dose curve; note: nearly all actives have a fitted effect of over 60% in size). As to conditions: Potency: qHTS inhibition; outcome: qHTS inhibition. In outline:
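Recombinant human AChE (50 mU/mL in the enzyme mix) and human liver microsomes (0.25 mg/mL final) were preincubated with compound and NADPH (0.25 mg/mL final) for 30 min at 37 C. Acetylthiocholine/DTNB was then added; thiocholine was read colorimetrically after 10 min at room temperature.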

For test [10], the target named is Cytochrome P450 2D6 (Homo sapiens) (UniProt P10635). In words: Cytochrome P450 Family 2 Subfamily D Member 6 (CYP2D6) small molecule antagonists: luciferase reporter qHTS assay (AID 1671196). Note: nearly all actives have a fitted effect of over 50% in size. Note: potency is the fitted concentration of half-maximal effect. In outline: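 Test chemicals meet CYP2D6 plus proluciferin substrate (10 min, RT); NADPH regenerating solution then drives turnover for 1 h. Detection reagent halts the reaction; luminescence measured after 20 min.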
Chain of Cytochrome P450 2D6 (Homo sapiens) (P10635 whole entry, looked up): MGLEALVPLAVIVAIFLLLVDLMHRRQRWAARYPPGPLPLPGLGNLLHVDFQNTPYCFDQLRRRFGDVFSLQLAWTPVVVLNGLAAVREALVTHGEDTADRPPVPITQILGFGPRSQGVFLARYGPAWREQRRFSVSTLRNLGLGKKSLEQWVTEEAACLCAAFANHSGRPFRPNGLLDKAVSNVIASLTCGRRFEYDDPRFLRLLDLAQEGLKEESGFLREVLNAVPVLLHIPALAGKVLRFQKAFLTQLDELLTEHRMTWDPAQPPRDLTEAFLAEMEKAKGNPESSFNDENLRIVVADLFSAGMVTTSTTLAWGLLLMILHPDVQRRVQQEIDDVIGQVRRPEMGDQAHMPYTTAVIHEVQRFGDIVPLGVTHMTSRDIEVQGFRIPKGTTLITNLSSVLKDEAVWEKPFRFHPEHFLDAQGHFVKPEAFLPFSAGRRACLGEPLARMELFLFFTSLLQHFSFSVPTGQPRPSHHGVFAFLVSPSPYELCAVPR
For orientation: Reporter assays use an easily measured gene product as a stand-in for the process of interest.

In test [11] the target is Cytochrome P450 2C19 (Homo sapiens) (UniProt P33261). In words: Cytochrome P450 Family 2 Subfamily C Member 19 (CYP2C19) small molecule antagonists: luciferase reporter qHTS assay (AID 1671197). Note: nearly all actives have a fitted effect of over 65% in size. Note: potency is the fitted concentration of half-maximal effect. In outline:
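Quantitative high-throughput screen of the Tox21 library using CYP2C19 with proluciferin substrate. Reaction: NADPH regeneration, 37C, 1 h, after 10 min compound preincubation at room temperature. Readout: luminescence.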

Test [12] concerns the target Cytochrome P450 2C9 (Homo sapiens) (UniProt P11712). As to the kind of experiment: Cytochrome P450 Family 2 Subfamily C Member 9 (CYP2C9) small molecule antagonists: luciferase reporter qHTS assay (AID 1671198). Note: nearly all actives have a fitted effect of over 50% in size. Note: potency is the fitted concentration of half-maximal effect. In outline:
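Enzyme-substrate mix preincubated with compound 10 min at room temperature; reaction started with NADPH regeneration solution, 1 h 37C. Luminescent luciferin product read after 20 min detection reagent.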

The target of test [13] is Cytochrome P450 1A2 (Homo sapiens) (UniProt P05177). In words: Cytochrome P450 Family 1 Subfamily A Member 2 (CYP1A2) small molecule antagonists: luciferase reporter qHTS assay (AID 1671199). Note: nearly all actives have a fitted effect of over 50% in size. Note: potency is the fitted concentration of half-maximal effect. In outline: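 Steps: enzyme-substrate mix dispensed; test compounds and furafylline control pinned in; 10 min room temperature; NADPH regeneration solution added, 1 h; reaction stopped with luciferin detection reagent; luminescence read after 20 min.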
Chain of Cytochrome P450 1A2 (Homo sapiens) (P05177 whole entry, looked up): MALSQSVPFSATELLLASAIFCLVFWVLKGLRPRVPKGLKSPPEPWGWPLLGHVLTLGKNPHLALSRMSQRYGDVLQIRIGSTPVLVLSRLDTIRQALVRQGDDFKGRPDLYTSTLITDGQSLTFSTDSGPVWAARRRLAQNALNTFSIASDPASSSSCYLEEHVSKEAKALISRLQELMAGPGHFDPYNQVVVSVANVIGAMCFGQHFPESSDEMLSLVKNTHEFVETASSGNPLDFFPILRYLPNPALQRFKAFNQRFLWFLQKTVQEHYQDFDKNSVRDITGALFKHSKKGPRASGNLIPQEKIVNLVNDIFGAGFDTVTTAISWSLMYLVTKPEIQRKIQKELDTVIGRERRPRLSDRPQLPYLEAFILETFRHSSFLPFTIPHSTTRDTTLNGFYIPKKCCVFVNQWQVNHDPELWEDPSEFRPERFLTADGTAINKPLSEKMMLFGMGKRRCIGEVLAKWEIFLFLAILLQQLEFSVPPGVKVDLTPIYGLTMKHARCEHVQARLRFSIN

In test [14] the target is Voltage-gated inwardly rectifying potassium channel KCNH2 (Homo sapiens) (UniProt Q12809). In words: Human Ether-a-go-go-Related Gene (hERG) channel small molecule antagonists: fluorescence cell-based qHTS assay (AID 1671200). In outline: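 Read-out: thallium influx as a surrogate for potassium, tracked as fluorescence (480 nm ex/540 nm em) every second for 2 min after Stimulus Buffer addition in dye-loaded hERG-U2OS cells.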
Chain of Voltage-gated inwardly rectifying potassium channel KCNH2 (Homo sapiens) (Q12809 whole entry, looked up): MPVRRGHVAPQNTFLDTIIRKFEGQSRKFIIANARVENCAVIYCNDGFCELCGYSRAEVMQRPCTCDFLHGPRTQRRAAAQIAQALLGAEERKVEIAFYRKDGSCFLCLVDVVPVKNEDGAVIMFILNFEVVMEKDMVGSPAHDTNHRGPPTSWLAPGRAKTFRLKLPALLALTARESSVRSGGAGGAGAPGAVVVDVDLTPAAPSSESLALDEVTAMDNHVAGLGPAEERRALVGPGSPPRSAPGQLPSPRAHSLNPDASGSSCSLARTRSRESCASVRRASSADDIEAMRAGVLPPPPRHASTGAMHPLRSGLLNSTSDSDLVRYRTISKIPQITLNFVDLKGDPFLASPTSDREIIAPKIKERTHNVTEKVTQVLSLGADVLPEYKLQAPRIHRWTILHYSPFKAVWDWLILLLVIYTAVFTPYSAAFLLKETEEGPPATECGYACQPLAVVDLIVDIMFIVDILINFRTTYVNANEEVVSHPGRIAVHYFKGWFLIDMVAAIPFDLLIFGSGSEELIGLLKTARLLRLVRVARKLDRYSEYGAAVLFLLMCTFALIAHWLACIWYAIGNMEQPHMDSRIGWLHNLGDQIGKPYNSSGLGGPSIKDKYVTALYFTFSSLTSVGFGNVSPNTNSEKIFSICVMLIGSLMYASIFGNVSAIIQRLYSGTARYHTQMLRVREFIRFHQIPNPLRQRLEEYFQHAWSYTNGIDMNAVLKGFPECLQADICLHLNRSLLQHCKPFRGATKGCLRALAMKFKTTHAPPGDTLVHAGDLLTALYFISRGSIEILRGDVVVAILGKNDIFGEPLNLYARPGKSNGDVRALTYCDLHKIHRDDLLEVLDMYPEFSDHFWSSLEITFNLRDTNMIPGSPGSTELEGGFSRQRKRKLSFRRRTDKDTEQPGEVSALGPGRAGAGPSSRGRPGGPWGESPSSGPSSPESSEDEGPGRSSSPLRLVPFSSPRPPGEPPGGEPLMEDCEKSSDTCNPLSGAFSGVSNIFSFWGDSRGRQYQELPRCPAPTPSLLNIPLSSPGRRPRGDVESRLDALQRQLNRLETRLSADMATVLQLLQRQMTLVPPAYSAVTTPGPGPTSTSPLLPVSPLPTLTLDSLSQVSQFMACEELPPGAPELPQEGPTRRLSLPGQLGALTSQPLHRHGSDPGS
In general terms: The hERG channel carries a current that helps repolarise heart muscle cells.

Test [15] concerns the target Acetylcholinesterase (Homo sapiens) (UniProt P22303). As to the kind of experiment: Acetylcholinesterase (AChE) small molecule antagonists: enzyme-based qHTS assay (AID 1347397; calls by dose curve; note: nearly all actives have a fitted effect of over 55% in size). As to conditions: Potency: AChE enzyme activity inhibition; outcome: AChE enzyme activity inhibition. Summed up:
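First, recombinant human AChE (50 mU/mL as dispensed) received test compound or DMSO. Second, plates stood 30 min at room temperature. Third, DTNB and acetylthiocholine were added, followed by 10 min at room temperature and colorimetric detection.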

For test [16] the target is unchanged. In words: Acetylcholinesterase (AChE) small molecule antagonists: fluorescence cell-based qHTS assay (AID 1347398; calls by dose curve; note: nearly all actives have a fitted effect of over 50% in size). As to conditions: Potency: AChE activity; outcome: AChE activity. In outline:
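Homogeneous quantitative HTS format. SH-SY5Y cells seeded at 2,000 per well settle overnight at 37 C. Compound pretreatment runs 30 min (37 C, 5% CO2); substrate/probe mix then reacts 40 min at RT before reading 490/520 nm.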

Test [17] deals with Cytochrome P450 3A4 (Homo sapiens) (UniProt P08684). In words: Cytochrome P450 Family 3 Subfamily A Member 4 (CYP3A4) small molecule antagonists: luciferase reporter qHTS assay (AID 1671201). Note: nearly all actives have a fitted effect of over 50% in size. Note: potency is the fitted concentration of half-maximal effect. Summed up:
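Luminescent readout (RLU) proportional to CYP3A4 activity, from luciferin generated off a proluciferin substrate. Enzyme–substrate mix plus compound 10 min at room temp, NADPH regeneration 1 h, detection reagent 20 min.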

Chain of Nuclear receptor subfamily 1 group I member 2 (Homo sapiens) (O75469 whole entry, looked up): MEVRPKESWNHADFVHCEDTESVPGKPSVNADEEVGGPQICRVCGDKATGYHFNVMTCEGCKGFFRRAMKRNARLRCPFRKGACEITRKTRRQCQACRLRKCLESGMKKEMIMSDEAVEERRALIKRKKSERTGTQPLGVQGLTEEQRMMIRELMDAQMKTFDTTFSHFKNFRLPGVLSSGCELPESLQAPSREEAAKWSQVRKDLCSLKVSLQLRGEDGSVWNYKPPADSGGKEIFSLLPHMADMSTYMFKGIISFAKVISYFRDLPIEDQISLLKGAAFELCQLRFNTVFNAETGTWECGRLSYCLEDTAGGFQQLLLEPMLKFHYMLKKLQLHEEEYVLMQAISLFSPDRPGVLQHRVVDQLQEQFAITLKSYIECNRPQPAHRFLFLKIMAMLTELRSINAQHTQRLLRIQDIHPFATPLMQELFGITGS
Chain of Acetylcholinesterase (Homo sapiens) (P22303 whole entry, looked up): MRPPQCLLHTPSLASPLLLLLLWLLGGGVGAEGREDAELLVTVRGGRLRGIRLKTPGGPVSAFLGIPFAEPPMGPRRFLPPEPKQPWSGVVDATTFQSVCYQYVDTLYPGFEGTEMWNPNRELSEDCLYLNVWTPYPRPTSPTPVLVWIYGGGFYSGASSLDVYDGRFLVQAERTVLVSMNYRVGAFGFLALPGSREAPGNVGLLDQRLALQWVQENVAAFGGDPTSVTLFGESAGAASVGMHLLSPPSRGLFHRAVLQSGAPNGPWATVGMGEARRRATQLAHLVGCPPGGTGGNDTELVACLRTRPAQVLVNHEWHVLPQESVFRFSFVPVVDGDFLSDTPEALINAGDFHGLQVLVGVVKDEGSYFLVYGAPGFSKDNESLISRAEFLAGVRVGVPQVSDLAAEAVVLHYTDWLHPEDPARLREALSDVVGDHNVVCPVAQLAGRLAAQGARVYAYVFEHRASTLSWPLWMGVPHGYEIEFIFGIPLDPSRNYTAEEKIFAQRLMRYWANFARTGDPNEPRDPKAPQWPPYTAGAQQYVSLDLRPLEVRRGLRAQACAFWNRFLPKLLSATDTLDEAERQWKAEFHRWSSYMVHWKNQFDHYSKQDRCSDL
Chain of Cytochrome P450 2C19 (Homo sapiens) (P33261 whole entry, looked up): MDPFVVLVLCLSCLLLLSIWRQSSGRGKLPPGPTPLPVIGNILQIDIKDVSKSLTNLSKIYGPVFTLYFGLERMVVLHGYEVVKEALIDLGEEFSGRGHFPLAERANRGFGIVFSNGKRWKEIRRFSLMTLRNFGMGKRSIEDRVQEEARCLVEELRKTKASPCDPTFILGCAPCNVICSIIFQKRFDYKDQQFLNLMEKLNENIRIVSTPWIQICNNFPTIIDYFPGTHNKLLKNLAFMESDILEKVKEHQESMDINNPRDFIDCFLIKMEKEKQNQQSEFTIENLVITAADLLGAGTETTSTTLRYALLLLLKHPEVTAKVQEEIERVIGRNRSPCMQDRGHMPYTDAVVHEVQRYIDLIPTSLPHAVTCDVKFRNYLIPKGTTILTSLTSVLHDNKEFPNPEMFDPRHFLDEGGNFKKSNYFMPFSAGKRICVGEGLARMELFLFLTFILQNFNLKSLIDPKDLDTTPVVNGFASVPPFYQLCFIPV
Chain of Cytochrome P450 2C9 (Homo sapiens) (P11712 whole entry, looked up): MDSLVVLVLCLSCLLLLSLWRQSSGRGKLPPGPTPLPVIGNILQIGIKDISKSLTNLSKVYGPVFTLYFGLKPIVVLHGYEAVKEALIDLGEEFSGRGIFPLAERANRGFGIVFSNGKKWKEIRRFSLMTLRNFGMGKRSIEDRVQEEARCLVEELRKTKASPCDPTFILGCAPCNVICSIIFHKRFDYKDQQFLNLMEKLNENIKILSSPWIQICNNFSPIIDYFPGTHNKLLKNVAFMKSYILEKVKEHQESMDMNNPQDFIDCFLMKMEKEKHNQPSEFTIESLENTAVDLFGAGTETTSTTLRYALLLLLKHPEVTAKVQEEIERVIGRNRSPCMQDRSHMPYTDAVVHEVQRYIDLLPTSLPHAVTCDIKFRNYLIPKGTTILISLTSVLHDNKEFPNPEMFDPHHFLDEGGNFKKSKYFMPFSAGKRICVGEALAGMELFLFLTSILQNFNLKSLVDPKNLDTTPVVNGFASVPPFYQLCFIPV
Chain of Thyrotropin-releasing hormone receptor (Homo sapiens) (P34981 whole entry, looked up): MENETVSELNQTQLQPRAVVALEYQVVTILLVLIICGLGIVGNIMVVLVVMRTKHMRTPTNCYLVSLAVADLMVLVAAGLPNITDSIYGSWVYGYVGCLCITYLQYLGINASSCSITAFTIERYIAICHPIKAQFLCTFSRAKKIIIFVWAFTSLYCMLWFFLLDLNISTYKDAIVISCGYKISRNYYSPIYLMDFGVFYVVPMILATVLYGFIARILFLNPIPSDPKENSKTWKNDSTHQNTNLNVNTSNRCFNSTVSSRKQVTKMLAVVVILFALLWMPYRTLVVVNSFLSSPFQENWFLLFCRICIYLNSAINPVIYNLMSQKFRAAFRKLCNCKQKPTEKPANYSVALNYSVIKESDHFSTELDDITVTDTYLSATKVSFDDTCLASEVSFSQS

In the case of `CS(=O)(=O)c1ccc(C(=O)C2C(=O)CCCC2=O)c(Cl)c1COCC(F)(F)F`, the compound was classed as inactive in test [1], in [3] and in test [5]. The Potency entry in [2], in test [4], in test [6], in test [7], in test [9] and in test [10] was “inactive” each time. In addition, the Potency result in test [11], in [13] and in test [14] was “inactive” in each case. For the same compound, the Potency in test [8] was 28.3 µM (active); in test [12], 6.33 µM (active).
Consider `CCOC(=O)c1ncn2c1CN(C)C(=O)c1c(I)cccc1-2`, for which the call in test [1], in test [3] and in test [5] was inactive. Moreover, the Potency result in [2], in test [4], in [6], in [7], in test [8] and in [15] was “inactive” throughout. The Potency entry in test [16], in test [9], in test [13], in [14] and in [17] was “inactive” each time.
On to `COc1ccccc1OC`, for which the compound was called inactive in [1], in test [3] and in test [5]. The Potency result in test [2], in test [4], in [6], in [7], in test [15] and in test [16] was “inactive” each time. The Potency entry in test [9], in test [10], in [12], in test [13], in test [14] and in test [17] was “inactive” throughout. In test [11], the Potency was 79.6 µM (active).
For the compound `O=C/C=C/c1ccco1`, the outcome in [1], in test [3] and in test [5] was inactive. For the same compound, the Potency result in test [2], in [4], in [6], in test [7], in [8] and in test [16] was “inactive” throughout. The Potency entry in test [9], in [10], in test [11], in test [12], in [13] and in test [14] was “inactive” throughout. Further, the Potency entry in test [17] is “inactive”.
As for `O=CCCl`, the compound was called inactive in test [1], in [3] and in [5]. Also, the Potency result in test [2], in test [4], in test [6], in test [7], in [8] and in test [15] was “inactive” in each case. Also, the Potency entry in [16], in test [9], in test [10], in test [11], in test [13] and in test [17] was “inactive” throughout.
On to `CCC(CC)(CNC(=O)CCCO)c1cccc(OC)c1`, for which the compound was classed as inactive in test [1], in test [3] and in [5]. Further, the Potency entry in [2], in test [4], in test [6], in test [7], in [8] and in test [15] was “inactive” each time. The Potency result in test [16], in [9], in test [13] and in [14] was “inactive” in each case. For the same compound, the Potency in test [11] is 7.76 µM (active).
`CC#Cc1cc(C)nc(Nc2ccccc2)n1`: the outcome in test [1], in [3] and in test [5] was inactive. For the same compound, the Potency result in [2], in test [4], in test [6], in test [8], in test [16] and in test [9] was “inactive” in each case. Also, in test [10], the Potency entry is “inactive”. The Potency in test [7] was 30.6 µM (active); in [11], 35.5 µM (active); in test [12], 35.5 µM (active); in test [13], 1.59 µM (active); in [17], 63.2 µM (active).
In the case of `CCC(C)(C#N)N=NC(C)(C#N)CC` (centres undefined), the call in test [1], in test [3] and in test [5] was inactive. Also, the Potency result in test [2], in test [4], in test [6], in test [7], in test [8] and in [16] was “inactive” in each case. The Potency result in [9], in [10], in test [12], in test [13], in [14] and in [17] was “inactive” each time.
As to `CCN[C@H](C)Cc1cccc(C(F)(F)F)c1`, the result in [1], in [3] and in [5] was inactive. Moreover, the Potency entry in [2], in test [4], in test [6], in test [7], in test [8] and in test [16] was “inactive” each time. The Potency result in test [9], in test [11], in test [12], in test [14] and in [17] was “inactive” in each case. The Potency in [10] is 2.24 µM (active).
